Test results reported in PubChem BioAssay (NCATS).
Records with an inconclusive call do not appear. Active and inactive are the calls of the source. Calls follow the shape of the dose curve; as a rule, active = well fitted curve in the direction sought with a large enough effect; inconclusive = small, poorly fitted or top-dose-only effect, or another doubt; inactive = no such curve, though single readings can be large; an effect the other way counts as inactive or inconclusive.

assay: qHTS for Inhibitors of Cell Surface uPA Generation: Validation Assay (AID 493164); settings: mouse cells, plasminogen activation; series mostly up to 38.3 µM;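 also: RAW 264.7 macrophage cells exposed to compound for 18 h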
Summary of the method: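 ATP-Lite luminescence read-out: ATP remains high when uPA activity-dependent LF translocation into the cytoplasm is blocked. RAW 264.7 cells, 18 h compound exposure at 37 C; 7-point titration, 2.45 nM to 38.3 uM final.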

SMILES | outcome
CCN(CC)CCNC(=O)c1ccc(NS(C)(=O)=O)cc1 | inactive
Cc1nn(-c2ccccc2)c(C)c1/C=N/N1CCN(Cc2ccccc2)CC1 | inactive
O=C1NC(=O)/C(=C/c2ccc3c(c2)OC(F)(F)O3)S1 | inactive
CC(C)N(CCC(=O)c1ccc2ccccc2c1)Cc1ccccc1 | inactive
CN(C)c1cc2c(Nc3ccc4c(cnn4Cc4ccccc4)c3)ncnc2cn1 | inactive
Nc1ncnc2n[nH]c(Nc3ccc(F)cc3)c12 | inactive
O=[N+]([O-])c1ccc(-c2nc(-c3ccc(F)cc3)c(-c3ccncc3)[nH]2)cc1 | inactive
COC(=O)C1=CO[C@@H](O)[C@@H]2C(CO)=CC[C@H]12 | inactive
N[C@@H](Cn1ccc(=O)c(O)c1)C(=O)O | inactive
O=C1NC(c2cccc([N+](=O)[O-])c2)=CCN1c1ccccc1O | inactive
Brc1ccc([C@H]2CN3CCSC3=N2)cc1 | inactive
COc1cccc2c1[C@@H]1CN(CCCCn3c(=O)[nH]c4c(sc5ncc(-c6ccccc6)nc54)c3=O)C[C@@H]1CO2 | inactive
Clc1ccc2c(c1)N=C(N1CCNCC1)c1ccccc1N2 | inactive
C[N+](C)(C)CCO | inactive
COc1ccccc1N1CCN(CCN2C(=O)CC3(CCCC3)CC2=O)CC1 | inactive
Cn1cnc2c(NCc3ccccc3)nc(NCCO)nc21 | inactive
NC(N)=NCCCCN=C(N)N | inactive

assay: Validation screen for small molecules that induce DNA re-replication in SW480 colon adenocarcinoma cells (AID 504364); settings: DNA re-replication phenotype (high-content imaging); series mostly up to 46.1 µM
Summary of the method: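 Image-based DNA content read-out: Hoechst stain 40 min, total nuclear fluorescence intensity (ex 405 nm, em 500-530 nm) after 48 h compound exposure of 250 SW480 cells/well at 37 C, 5% CO2, versus DMSO vehicle.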

SMILES | outcome
CC(C)N(CCC(=O)c1ccc2ccccc2c1)Cc1ccccc1 | inactive
O=[N+]([O-])c1ccc(-c2nc(-c3ccc(F)cc3)c(-c3ccncc3)[nH]2)cc1 | inactive
O=C1NC(c2cccc([N+](=O)[O-])c2)=CCN1c1ccccc1O | inactive
Brc1ccc([C@H]2CN3CCSC3=N2)cc1 | inactive
COc1cccc2c1[C@@H]1CN(CCCCn3c(=O)[nH]c4c(sc5ncc(-c6ccccc6)nc54)c3=O)C[C@@H]1CO2 | inactive
C[N+](C)(C)CCO | inactive
COc1ccccc1N1CCN(CCN2C(=O)CC3(CCCC3)CC2=O)CC1 | inactive
C[C@]12CCC(=O)C=C1CC[C@@H]1[C@@H]2[C@@H](O)C[C@@]2(C)[C@H]1CC[C@]2(O)C(=O)COC(=O)CCC(=O)O | inactive
Cn1cnc2c(NCc3ccccc3)nc(NCCO)nc21 | inactive
NC(N)=NCCCCN=C(N)N | inactive
